Experimental data: PubChem BioAssay (NCI)
About 83,000 compounds went through this panel and 20% of them were active in at least one assay; those are over-represented in the sample as a whole.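 How to read the values: 0–100, growth inhibition (40 = 60% inhibited); 0, no net growth; -100 to 0, cell death (-40 = 40% of starting cells died; -100 = all dead).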 A number with no mark means an inactive call. The source made the active and inactive calls. How the source made its calls: active means growth percent below 10; inactive means the rest.

Each molecule was assayed on MCF7 breast (assay: NCI-60 one-dose screen, 48 h (100 = growth as untreated, 0 = no growth, -100 = all killed)). Settings: 10 µM unless noted.

For `O=c1c2cc(F)ccc2sc2c(NCCCNCCO)nc3ccc(F)cc3c12`, which growth is on record?
Its growth is 47.9%.

For `COc1ccc2sc3c(NCCCNCCO)nc4ccccc4c3c(=O)c2c1`, which growth is on record?
Its growth is 25.7%.

With `COc1ccc(C(=O)/C=C/c2sc(Cl)nc2Cl)cc1` as the molecule, how does the growth read?
Its growth is -7.05% (active).

For `O=C(O)c1cn(C2CC2)c2cc(N3CCN(C(=O)Nc4nc(-c5ccc(Cl)cc5)cs4)CC3)c(F)cc2c1=O`, which growth is on record?
The growth was 2.95% (active).

Which growth does the source give for `Cn1cc(-c2cc3ncnc(Nc4ccc(CC(=O)Nc5cc(C(C)(C)C)nn5C)cc4)c3s2)cn1` here?
The growth was 54.8%.

With `O=C(Nc1ccc(Cl)cc1F)c1ccccc1O` as the molecule, how does the growth read?
Its growth is 47.6%.

With `Cc1cc(Cl)ccc1NS(=O)(=O)c1ccc(-c2cnc(C3CC3)o2)cc1` as the molecule, how does the growth read?
Its growth is 12.7%.

`COc1c(B(O)O)cc(F)cc1-c1nc2ccc3[nH]ncc3c2c2c1CCCC2` was tested. Which growth did it give?
Its growth is 4.26% (active).

Which growth does the source give for `CCCCCCN(CCCCCC)c1ccc(/C=C2/SC(=O)NC2=O)c(C)c1` here?
The growth was 79.2%.

With `Cc1[nH]c(C(=O)Nc2ccc(C(=O)NCCN)cc2OC(C)C)c(Cl)c1Cl` as the molecule, how does the growth read?
Its growth is 5.44% (active).

With `COc1cc(/C=C/c2ccccc2)cc(OC)c1` as the molecule, how does the growth read?
Its growth is 71.4%.

For `COC(=O)c1ccc2[nH]c(O)c(C(=Nc3ccc(N(C)C(=O)CN4CCN(C)CC4)cc3)c3ccccc3)c2c1`, which growth is on record?
The growth was 27.6%.

`COc1cc(Nc2nc(NCCN)nc3cc[nH]c(=O)c23)cc(OC)c1` was tested. Which growth did it give?
Its growth is 77.2%.

For `O=c1c2cc(F)ccc2sc2c(NCCN3CCOCC3)nc3ccccc3c12`, which growth is on record?
The growth was 76.9%.

For `O=C1c2cccc3cccc(c23)C(=O)N1Nc1nc(N2CCOCC2)nc(N2CCN(c3ccccc3)CC2)n1`, which growth is on record?
The growth was 17.9%.

Which growth does the source give for `c1ccc(OCc2nnc(-c3ccc(Oc4ccccc4)cc3)o2)cc1` here?
The growth was 99.3%.

Which growth does the source give for `C=C1C(=O)O[C@H]2[C@H]1CC/C(COC(=O)CCC(=O)NCCOCCOCC(=O)Nc1ccc(OC)c(C(N)=O)c1O)=C\CC[C@@]1(C)O[C@@H]21` here?
Its growth is 74.6%.

How did the growth turn out when `Nc1ccc(Sc2ccc([N+](=O)[O-])c3nonc23)cc1` was run?
Its growth is 73.2%.

Which growth does the source give for `Cc1ccc(C(=O)NN2C(=O)CSC2c2cccc([N+](=O)[O-])c2)cn1` (stereo not drawn) here?
Its growth is 112%.

How did the growth turn out when `CCOC(=O)c1[nH]c(C)c(C(=O)OCc2ccccc2C#N)c1C` was run?
Its growth is 30.5%.

How did the growth turn out when `COc1ccc(-c2nnc(COc3ccc(Cl)cc3Cl)o2)cc1OC` was run?
Its growth is 32.9%.

For `c1ccc2cc(C[n+]3ccn(CCCCCCCCCCCCn4cc[n+](Cc5ccc6ccccc6c5)c4)c3)ccc2c1`, which growth is on record?
Its growth is -70.5% (active).

Which growth does the source give for `COc1ccc(-c2nc3sc(-c4ccccc4)cn3n2)cc1` here?
Its growth is 25.1%.

Which growth does the source give for `COc1ccc(C2CC(c3ccc(Nc4nc(Nc5ccc(F)cc5)nc(Nc5ccc(Cl)cc5)n4)cc3)=NN2C(C)=O)cc1` (stereo not drawn) here?
The growth was 105%.

How did the growth turn out when `O=C1CN(CCN2CC(=O)N(Cc3ccccc3)C(=O)C2)CC(=O)N1Cc1ccccc1` was run?
Its growth is 94.7%.

How did the growth turn out when `COc1ccc(-c2cc3c4c(nc5ccccc5c4c2)CC(c2cc(OC)c(OC)c(OC)c2)O3)cc1` (stereo not drawn) was run?
Its growth is 61.3%.

How did the growth turn out when `COc1ccc(C(=O)N=Nc2c(O)n(C)c3ccccc23)cc1` was run?
Its growth is 61.3%.

With `NC1CCN(c2nc(Nc3cccc(C(F)(F)F)c3)c3c(=O)[nH]ccc3n2)CC1` as the molecule, how does the growth read?
Its growth is -85.8% (active).

With `CC(C)(C)NC(=O)C(OC(=O)c1cccc(Cl)c1)c1ccc(Cl)cc1` (stereo not drawn) as the molecule, how does the growth read?
The growth was 95.8%.

How did the growth turn out when `NC(=O)C1(Nc2ccc(Br)cc2)CCCC1` was run?
The growth was 92.2%.

With `Cn1cc(-c2cc3ncnc(Nc4ccc(CC(=O)Nc5cc(C(C)(C)C)on5)cc4)c3s2)cn1` as the molecule, how does the growth read?
Its growth is 41.5%.

How did the growth turn out when `O=C(Nc1ccc(Br)cc1F)c1cc(Br)ccc1O` was run?
The growth was 6% (active).

Which growth does the source give for `COc1ccn2c(C(C)=O)cc(C(=O)c3ccc4c(c3)Sc3ccccc3N4)c2c1` here?
Its growth is 20.9%.

How did the growth turn out when `COc1nc2ccccc2cc1-c1nc2c(cnn2-c2ccccc2)c(=O)[nH]1` was run?
Its growth is 20.9%.

With `Cc1ccc(-c2nc(N3CCN(C(=O)Nc4ccc(Cl)c(C(F)(F)F)c4)CC3)c3ccccc3n2)cc1` as the molecule, how does the growth read?
The growth was 62%.

For `CCc1nnc(NC(=O)c2nnn(-c3ccccc3)c2-c2ccco2)s1`, which growth is on record?
The growth was 78.6%.

Which growth does the source give for `O=C(Nc1ccc(I)cc1F)c1cc(I)ccc1O` here?
The growth was 3.31% (active).

With `CCCCCCNC(=O)Oc1ccc(/C(=C(\C)c2ccc(OC)cc2)c2ccc(OCCN3CCCCC3)cc2)cc1` as the molecule, how does the growth read?
Its growth is 22.7%.
